Laboratory results taken from PubChem BioAssay AID504850 (National Center for Advancing Translational Sciences (NCATS), 2011).
The whole screen tested about 2,300 compounds, of which about 1,200 (52%) were called active. Inconclusive results (about 34%) are left out. So high a share suggests a set chosen from earlier hits. This is one part of the list. A number with no mark means an inactive call. Calls follow the shape of the dose curve; as a rule, active = well fitted inhibition curve with a large enough effect; inconclusive = small, poorly fitted or top-dose-only effect, or effect the other way; inactive = no such curve, though single readings can be large or run the other way.

Assay: Confirmation screen for delayed death inhibitors of the malarial parasite plastid, 48 hour incubation; also: nearly all actives have a fitted effect of over 65% in size
Settings: P. falciparum-infected erythrocytes, luciferase growth; series mostly up to 28.7 µM; activity change, negative = inhibition: at the top concentration
In short: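 Single-generation (48 h, 37 C) exposure of integrated firefly luciferase-reporter P. falciparum in red cells, 0.1% parasitemia at 2% hematocrit, Albumax-supplemented RPMI. Falling luciferase signal marks parasite growth inhibition.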
% is scaled to controls: 0 for no effect and ±100 for the full control effect; potency is read from the fitted curve at half-maximal effect.

Structure (SMILES)	Potency	activity change, negative = inhibition [%]
O=[N+]([O-])c1cncc([N+](=O)[O-])c1Nc1cccc(O)c1	12.6 µM (active)	–
O=C(COc1ccccc1)Nc1nnc(-c2ccc(F)cc2)o1	–	-3.47
CC(C)C1N=C(c2ccc3c(c2)OCO3)CC(c2ccccc2O)N1 (centres undefined)	12.6 µM (active)	–
CCN(CC)c1ccc(/C=N/NC(=S)NC)c(O)c1	10 µM (active)	–
CC(=O)O[C@H]1C(=O)[C@@]2(C)[C@H]([C@H](OC(=O)c3ccccc3)[C@]3(O)C[C@H](OC(=O)[C@H](O)[C@@H](NC(=O)c4ccccc4)c4ccccc4)C(C)=C1C3(C)C)[C@]1(OC(C)=O)CO[C@@H]1C[C@@H]2O	0.501 µM (active)	–
CCc1ccc(-c2cn(C3CCCCC3)c(=S)[nH]2)cc1	14.1 µM (active)	–
Cn1c(/C=C/c2ccc(Cl)cc2)c([N+](=O)[O-])c(=O)n(C)c1=O	7.94 µM (active)	–
O=C(COC(=O)c1ccc(F)c(S(=O)(=O)N2CCOCC2)c1)Nc1ccc2[nH]c(=O)[nH]c2c1	–	-10.8
O=C(Nc1nnc(SCc2ccc(F)cc2)s1)c1ccccn1	3.55 µM (active)	–
COc1cccc(C(=O)N/N=C(\C)CC(=O)Nc2ccc(N(C)C)cc2)c1	–	-13.9
CN(CCCN1CCOCC1)C(=O)c1ccc2nc(Cc3cccc(Cl)c3)oc2c1	14.1 µM (active)	–
CC1CCCN(c2ccc(F)cc2N)C1 (centres undefined)	14.1 µM (active)	–
Cc1c(/C=N/NC(=O)c2cccs2)c2ccccc2n1Cc1ccccc1Cl	4.47 µM (active)	–
CCC1S/C(=N/N=C/c2ccco2)N(Cc2ccccc2C)C1=O (centres undefined)	11.2 µM (active)	–
Cc1ccc(C(=O)OCc2nnc(-c3ccc(Br)cc3)o2)cc1	–	-7.51
CSc1c(CC(=O)Nc2ccccc2)n(C)c2ccccc12	8.91 µM (active)	–
CSc1ccccc1OCc1cc(C(=O)NCCCn2nc(C)cc2C)no1	15.8 µM (active)	–
CCOCCCNC(=O)/C(C#N)=C/c1ccc(-c2ccc(S(=O)(=O)N3CCOCC3)cc2)o1	14.1 µM (active)	–
O=C(CCl)Nc1ccc2c(c1)OCO2	2.24 µM (active)	–
C[C@@H]1CCC2[C@@H](C)[C@@H](O)O[C@@H]3O[C@@]4(C)CC[C@@H]1[C@@]23OO4 (some centres undefined)	0.0251 µM (active)	–
Cc1cc(OCC(=O)N2CCCC2)cc(C)c1Cl	–	-29.2
CC[C@H]1OC(=O)[C@H](C)[C@@H](O[C@H]2C[C@@](C)(OC)[C@@H](O)[C@H](C)O2)[C@H](C)[C@@H](O[C@@H]2O[C@H](C)C[C@H](N(C)C)[C@H]2O)[C@](C)(O)C[C@@H](C)CN(C)[C@H](C)[C@@H](O)[C@]1(C)O	14.1 µM (active)	–
Cc1cccc(N2CCN(C3=NC(=O)C(Cc4ccccc4)S3)CC2)c1 (centres undefined)	1.78 µM (active)	–
O=C(Cn1ncc2c3ccccc3n(Cc3cccc(Cl)c3)c2c1=O)NCc1ccccn1	14.1 µM (active)	–
CSc1ccccc1OCc1cc(C(=O)NCCn2ccnc2C)no1	–	15.8

Structure (SMILES)	Potency	activity change, negative = inhibition [%]
COCCNCC(=O)NC12CC3CC(CC(C3)C1)C2	–	7.82
O=C(/C=C/c1cccnc1)c1ccc(O)cc1	15.8 µM (active)	–
CCCC(=O)N=C1SC2CS(=O)(=O)CC2N1c1ccc(CC)cc1 (centres undefined)	7.94 µM (active)	–
O=C(O)c1ccccc1NS(=O)(=O)c1cccc(-n2sc3ccccc3c2=O)c1	15.8 µM (active)	–
O=C(CC1Sc2ccccc2NC1=O)OCc1cc(=O)oc2cc(O)ccc12 (centres undefined)	11.2 µM (active)	–
CC(C)c1ccc(NC(=O)c2cc(S(=O)(=O)N3CCCC3)c[nH]2)cc1	12.6 µM (active)	–
CCc1ccc(N/C(SCc2cccc(F)c2)=C(/C#N)C(=O)NCc2ccco2)cc1	10 µM (active)	–
O=S(=O)(Nc1cccc2ncccc12)c1cccs1	4.47 µM (active)	–
Cc1cc(=O)n2nc(N3CCC(C(=O)NCCc4ccc(Cl)cc4)CC3)sc2n1	12.6 µM (active)	–
CC1CCC/C=C/C(=O)c2c(O)cc(O)cc2CC(=O)O1 (centres undefined)	7.08 µM (active)	–
CC1(C)CC(=O)C2=C(C1)OC1=C(C(=O)CC(C)(C)C1)C2c1ccc(O)cc1O	7.08 µM (active)	–
CCC(=O)NCCc1cc2ccc(C)cc2[nH]c1=O	–	-7.04
O=C(NCc1ccccc1)c1c[nH]c2ccccc2c1=O	14.1 µM (active)	–
CCOC(=O)N1C/C(=C\c2ccccc2)C(=O)/C(=C/c2ccccc2)C1	6.31 µM (active)	–
Cn1nnnc1Sc1ncnc2scc(-c3cccc(S(C)(=O)=O)c3)c12	12.6 µM (active)	–
Cn1nc(C(F)(F)F)c(C(=O)Nc2ccc(F)cc2F)c1Sc1ccc(C(F)(F)F)cc1	12.6 µM (active)	–
S=C(Nc1ccccc1Cl)N(Cc1ccccc1)Cc1cccnc1	12.6 µM (active)	–
CN1CCN(c2ccccc2NC(=O)c2cccc(OCc3ccccc3)c2)CC1	7.94 µM (active)	–
COc1ccc(Cn2c(O)c(C=Nc3ccc(O)cc3)c3ccccc3c2=O)cc1	10 µM (active)	–
Cc1cccc2c1NC(=O)/C2=C\C(=O)c1cccs1	–	-3.23
O=C(CCc1ccccc1)NNC(=O)c1ccccn1	7.94 µM (active)	–
CCOC(=O)C1CCN(c2cc3c(cc2NC(=O)c2ccccc2Cl)n(C)c(=O)n3C)CC1	11.2 µM (active)	–
CCCCc1nc2cc(C(=O)N3CCN(c4nc(C)cnc4C)CC3)ccc2o1	12.6 µM (active)	–
Cc1ccc(CNS(=O)(=O)c2ccc(C)s2)cc1	–	10.8
